These results are taken from PubChem BioAssay AID720582 (The Scripps Research Institute Molecular Screening Center, 2013).

About 2,300 (0.62%) of roughly 370,000 compounds were called active.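 The calls were made as follows: active = inhibition above a per-campaign cutoff equal to the mean of compounds falling between control-based bounds plus 3 SD (cut at about 20% in these data); inactive = the rest.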 For the sample, actives were picked, then their nearest neighbours and some compounds at random.

The target of the experiment is Disintegrin and metalloproteinase domain-containing protein 10 (Homo sapiens) (UniProt O14672). As to the kind of experiment: human ADAM10 inhibitors, primary screen, biochemical, QFRET, HTS (AID 720582).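 Also: 0% = DMSO wells while the 100% control is not disclosed.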 Particulars: recombinant ADAM10, EDANS/DABCYL FRET peptide cleavage, 3 h; at 7 µM; stronger effect = higher value.
Sequence of Disintegrin and metalloproteinase domain-containing protein 10 (Homo sapiens) (O14672 214-748 limits assumed): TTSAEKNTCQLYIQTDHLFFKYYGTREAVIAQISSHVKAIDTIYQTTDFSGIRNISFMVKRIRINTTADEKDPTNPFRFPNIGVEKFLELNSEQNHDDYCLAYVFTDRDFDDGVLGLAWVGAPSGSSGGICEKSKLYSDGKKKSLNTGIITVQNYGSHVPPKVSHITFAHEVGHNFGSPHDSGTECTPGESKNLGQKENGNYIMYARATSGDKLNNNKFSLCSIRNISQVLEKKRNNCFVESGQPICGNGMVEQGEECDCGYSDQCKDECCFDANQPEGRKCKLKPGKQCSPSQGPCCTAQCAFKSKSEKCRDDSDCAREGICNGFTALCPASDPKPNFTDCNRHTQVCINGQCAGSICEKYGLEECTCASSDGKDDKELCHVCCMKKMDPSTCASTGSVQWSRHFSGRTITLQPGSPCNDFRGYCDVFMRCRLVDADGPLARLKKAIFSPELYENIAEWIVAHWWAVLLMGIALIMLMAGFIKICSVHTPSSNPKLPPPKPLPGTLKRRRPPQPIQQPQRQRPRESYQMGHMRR
For `COP(=O)(Sc1ccccc1)C(Cc1ccccc1)NC(=O)OCc1ccccc1` (stereo not given), the inhibition (in general, the drop in the measured response relative to a control, in per cent) is 2.57% (inactive).
The result for `Cc1ccccc1CCC[C@@H](CC1CCCCC1)CN(C)C(=O)Oc1ccccc1` reads 1.44% (inactive).
With `CCOP(=O)(OCC)C(O)c1ccc(OC)cc1OC` (stereo not given), the inhibition was 1.75% (inactive).
Regarding `O=c1[nH]c2ccccc2n1C1CCN(C(c2ccccc2)c2nnnn2Cc2ccccc2)CC1` (stereo not given), the inhibition is -9.55% (inactive).
For `O=c1[nH]c2ccccc2n1C1CCN(C(c2ccnc3ccccc23)c2nnnn2Cc2ccccc2)CC1` (stereo not given), the inhibition was -0.89% (inactive).
Regarding `COC(=O)C1=C(c2ccc(-c3ccccc3)c(F)c2)C[C@@H]2CC[C@H]1N2C(=O)NCc1ccc(F)cc1`, the inhibition was 28.2% (active).
As to `COC(=O)C1=C(c2ccc(F)cc2OCc2ccccc2)C[C@@H]2CC[C@H]1N2C(=O)NCc1ccc(Cl)cc1`, the inhibition is 17.6% (inactive).
Under `CN1CCC(N(C)Cc2cccnc2)CC1` stands -14.6% (inactive); under `O=C1C2(Cl)C3(Cl)C4(Cl)C(Cl)(Cl)C5(Cl)C3(Cl)C1(Cl)C5(Cl)C24Cl` (stereo not given), 31.6% (active).
As to `O=C(Cn1c(=O)n(CC2CS2)c2ccccc21)N1CCCCC1` (stereo not given), the inhibition is -0.6% (inactive).
As for `COc1ccc(-n2nnnc2C(c2cccc3ccccc23)N2CCC(n3c(=O)[nH]c4ccccc43)CC2)cc1` (stereo not given), the inhibition is 22.7% (active).
As to `CO[C@H]([C@H](C)/C=C/N(C)C=O)[C@@H](C)C(=O)CC[C@H](C)[C@H](O)[C@H](C)[C@H]1OC(=O)/C=C/C(C)=C/[C@H](O)[C@H](OC)C[C@@H]2C=CC[C@@H](C[C@H](OC)[C@@]3(CO3)[C@@H](OC)C[C@@H](OC)[C@@H]1C)O2`, the inhibition is 3.02% (inactive).
In the case of `COC(=O)C1=C(c2cccc(OCc3ccccc3)c2)C[C@@H]2CC[C@H]1N2C(=O)NCc1ccc(Br)cc1`, the inhibition was 19.1% (inactive).
The result for `Cc1ccc(-c2nc3ccccc3c(=O)n2-c2ccc(Br)cn2)cc1` reads 8.84% (inactive); that for `O=C(NCC(c1cccnc1)N1CCN(c2ccccc2)CC1)Oc1ccccc1` (stereo not given), 0.63% (inactive).
